Assay results as given in PubChem BioAssay.
Potency and affinity values are given separately. Inconclusive results are not listed. Active and inactive are the calls of the source. Unless noted, no rule for the calls is given here.

Legend:
[1] = cytotoxicity in PAX8-dependent RMG-1 cells, dose response, cell-based, cherry-pick (AID 687029;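 active = signal drop whose fitted half-maximal concentration is at most twice the top valid dose, in every test run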;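 also: cells exposed to compound for 96 hours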); settings: RMG-1 viability, CellTiterGlo ATP luminescence, 96 h; series mostly up to 35 µM
[2] = cytotoxicity in IOSE-T80 ovarian epithelial cells, dose response, selectivity assay for PAX8 inhibitor project, cell-based, cherry-pick (AID 687032;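 active = fitted half-maximal concentration for viability loss no higher than twice the top valid dose, in every repeat run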;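 also: cells exposed to compound for 96 h before reading; 0% = neutral control wells and -100% = 2 µM mitoxantrone kill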); settings: CellTiterGlo ATP luminescence, 96 h; series mostly up to 35 µM
[3] = inhibitors of CMV-promoter luciferase reporter, dose response, counter-screen for Pax8 inhibitor project, cell-based, HEK293, luminescence, dry powder (AID 743020;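 active = signal-lowering compounds whose fitted half-maximal concentration is at or below twice the top tested dose in every run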;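 also: HEK293 cells stably expressing the CMV luciferase reporter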); settings: SteadyGlo luminescence, 24 h; series mostly up to 35 µM
[4] = non-specific cell cytotoxicity, dose response, cytotoxicity control for PAX8 inhibitor project, plate reader, dry powder samples (AID 743021); settings: cell line, non-specific cytotoxicity counter-screen; series mostly up to 35 µM
[5] = IGROV1 ovarian cancer cell cytotoxicity, dose response, PAX8 inhibitor project, plate reader, dry powder samples (AID 743043); settings: series mostly up to 35 µM;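 also: more negative means fewer viable cells or more cytotoxicity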
[6] = NIH:OVCAR-3 ovarian cancer cell cytotoxicity, dose response, PAX8 inhibitor project, plate reader, dry powder samples (AID 743044); settings: NIH:OVCAR-3 ovarian cancer cell viability, hits give low values; at 4.2 µM unless noted
[7] = IOSE-T80 ovarian epithelial cell cytotoxicity, dose response, cytotoxicity control for PAX8 inhibitor project, plate reader, dry powder samples (AID 743045); settings: IOSE-T80 ovarian epithelial cells; series mostly up to 35 µM;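 also: 0% = neutral control median and -100% = positive control median; more negative values mean more cell killing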
[8] = A2780 ovarian cancer cell cytotoxicity, dose response, cytotoxicity control, plate reader, dry powder samples (AID 743046); settings: series mostly up to 35 µM;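 also: 0% = neutral control wells and -100% = cytotoxic reference compound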
[9] = cytotoxicity in OVCAR8 ovarian cancer cells, dose response, PAX8 project, cell-based, plate reader, dry powder samples (AID 743197); settings: series mostly up to 35 µM
[10] = HeLa cell cytotoxicity, dose response, cytotoxicity control, ATP luminescence, cherry-pick samples (AID 687004;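 active = a fitted half-maximal concentration no higher than twice the top valid tested dose, with signal falling as cells die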;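 also: 0% = neutral control median and -100% = staurosporine 10 µM control median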); settings: HeLa viability, ATP luminescence (CellTiter-Glo), 48 h; series mostly up to 26 µM
[11] = inhibitors of PAX8-driven TPO luciferase reporter, dose response, RMG-I cells, cherry-pick (AID 687027;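 active = every replicate test run called active, with the signal dropping as expected and potency within twice the top valid dose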); settings: RMG-I TPO-Luc reporter, SteadyGlo luminescence, 24 h; series mostly up to 8 µM

CC12CCC3C(CCC4(O)CC(O)CCC34C=NO)C1(O)CCC2C1=COC(=O)C1 (stereo not given)
inactive: outcome [1] | outcome [2] | outcome [3] | outcome [4]

NC(=O)c1cn(C2OC(CO)C(O)C2O)c2ncnc(N)c12 (stereo not given)
inactive: outcome [1] | outcome [2]

O=c1[nH]c2ccccc2n1C1CCN(C(c2cccc3ccccc23)c2nnnn2-c2ccc3c(c2)OCCO3)CC1 (stereo not given)
inactive: outcome [1] | outcome [2] | outcome [3] | outcome [4]

CC1=C(N2CC2)C(=O)C(CO)=C(N2CC2)C1=O
inactive: outcome [1] | outcome [2] | outcome [3]

O=C(Cc1ccccn1)N1CCCCN2[C@@H](CO)[C@@H](c3ccc(-c4ccccc4F)cc3)[C@@H]2C1
inactive: outcome [1] | outcome [2] | outcome [3] | outcome [5] | max activity [6] 31.6% [at 0.5 µM] | outcome [7] | outcome [8] | outcome [9]

C[C@H]1CCC/C=C/[C@@H]2C[C@H](O)C[C@H]2[C@H](O)/C=C/C(=O)O1
inactive: outcome [1] | outcome [2] | outcome [3] | outcome [4]

O=c1[nH]c2ccccc2n1C1CCN(C(c2cc3ccccc3o2)c2nnnn2-c2ccc3c(c2)OCCO3)CC1 (stereo not given)
inactive: outcome [1]

O=c1[nH]c2ccccc2n1C1CCN(C(CCc2ccccc2)c2nnnn2-c2ccc3c(c2)OCCO3)CC1 (stereo not given)
inactive: outcome [1]

CC[C@H](C)[C@@H]1NC(=O)CNC(=O)c2csc(n2)[C@H](C(C)(C)O)OC(=O)C(C)(C)[C@H](CCCC(C)(Cl)Cl)OC(=O)c2csc1n2
inactive: outcome [1] | outcome [2] | outcome [3] | outcome [4]

O=C(Cc1cccnc1)N1CCCCN2[C@H](C1)[C@H](c1ccc(/C=C/c3ccccc3)cc1)[C@@H]2CO
inactive: outcome [1] | outcome [2] | outcome [3] | outcome [5] | outcome [7]

CC1=C(O)C(=O)C=C2C1=CC=C1C2(C)CCC2(C)C3CC(C)(C(=O)O)CCC3(C)CCC12C (stereo not given)
inactive: outcome [1] | outcome [2] | outcome [3]

COc1ccc(-n2nnnc2C(CCc2ccccc2)N2CCC(n3c(=O)[nH]c4ccccc43)CC2)cc1 (stereo not given)
inactive: outcome [1]

CCn1nc(/C=C/c2ccccc2)nc2c(=O)n(C)c(=O)nc1-2
inactive: outcome [1]

COC(=O)C1=C(c2ccc(F)cc2OCc2ccccc2)C[C@@H]2CC[C@H]1N2C(=O)NC1Cc2ccccc2C1
inactive: outcome [1] | outcome [2] | outcome [3] | outcome [4]

C[C@@H]1CN([C@@H](C)CO)C(=O)CCCn2nncc2CO[C@H]1CN(C)C(=O)Oc1cccc2ccccc12
inactive: outcome [10]

COC(=O)C1=C(C(=O)OC)C2OC1c1cc3ccccc3cc12
inactive: outcome [1] | outcome [2]

C[C@H]1CN([C@@H](C)CO)C(=O)CCCn2nncc2CO[C@H]1CN(C)C(=O)Oc1cccc2ccccc12
inactive: outcome [10]

CC[C@@]1(O)C(=O)OCc2c1cc1n(c2=O)Cc2cc3c(NC(=O)CN)cccc3nc2-1
inactive: outcome [1] | outcome [2] | outcome [3] | outcome [4]

C[C@@H]1O[C@@H](O[C@@H]2C=C3CCC4C(CC[C@]5(C)[C@@H](c6ccc(=O)oc6)CC[C@]45O)[C@@]3(C)CC2)[C@H](O)[C@H](O)[C@H]1O (stereo not given in full)
inactive: outcome [1] | outcome [2] | outcome [3] | outcome [4]

CCCc1nc2ccc(Br)cc2c(=O)n1-c1ccc([N+](=O)[O-])c(C(F)(F)F)c1
inactive: outcome [11] | outcome [1] | outcome [2] | outcome [3] | outcome [4]

O=c1[nH]c2ccccc2n1C1CCN(C(c2ccccc2OC(F)(F)F)c2nnnn2-c2ccc3c(c2)OCCO3)CC1 (stereo not given)
inactive: outcome [1]

O=C(Cc1cccnc1)N1CCCCN2[C@H](C1)[C@H](c1ccc(C#CC3CCCC3)cc1)[C@@H]2CO
inactive: outcome [1] | outcome [2] | outcome [3] | outcome [4] | outcome [5] | outcome [7] | outcome [9]

O=c1[nH]c2ccccc2n1C1CCN(C(c2cc3ccccc3o2)c2nnnn2Cc2ccccc2)CC1 (stereo not given)
inactive: outcome [1] | outcome [2] | outcome [3]

N#CC1c2ccccc2-n2nncc2CN1Cc1cc(Cl)cc(Cl)c1 (stereo not given)
inactive: outcome [1] | outcome [2] | outcome [3] | outcome [4]

COc1cc2c(c(OC)c1OC)-c1ccc(O)cc1[C@@H](NC(C)=O)CC2
inactive: outcome [1] | outcome [2] | outcome [3] | outcome [4]

O=c1[nH]c2ccccc2n1C1CCN(C(CCc2ccccc2)c2nnnn2Cc2ccccc2)CC1 (stereo not given)
inactive: outcome [1] | outcome [2] | outcome [3]

COC(=O)C1=C(c2ccc(F)cc2OCc2ccccc2)C[C@@H]2CC[C@H]1N2C(=O)NCc1ccc2[nH]ccc2c1
inactive: outcome [1] | outcome [2] | outcome [3] | outcome [4]

O=C(Cc1ccncc1)N1CCCCN2[C@H](C1)[C@H](c1ccc(C#Cc3ccccc3F)cc1)[C@@H]2CO
inactive: outcome [1] | outcome [2] | outcome [3] | outcome [4] | outcome [7] | outcome [8]

C=C1C(C)C2C(Cc3ccccc3)NC(=O)C23OC(=O)/C=C/C(O)CCCC(C)C/C=C/C3C1O (stereo not given)
inactive: outcome [1] | outcome [2]

O=c1[nH]c(CN2CC=C(c3ccccc3)CC2)nc2cc(C(F)(F)F)ccc12
inactive: outcome [10]

CC1=CC(C)CC(C)OC(=O)CC(c2ccc(O)cc2)NC(=O)C(Cc2c(Br)[nH]c3ccccc23)N(C)C(=O)C(C)NC(=O)C(C)C1 (stereo not given)
inactive: outcome [1] | outcome [2] | outcome [3] | outcome [4]

CC(=O)OC(C)(C)/C=C/C(=O)C(C)(O)C1C(O)CC2(C)C3CC=C4C(CC(O)C(=O)C4(C)C)C3(C)C(=O)CC12C (stereo not given)
inactive: outcome [1] | outcome [2] | outcome [3] | outcome [4]

CSCCC(c1nnnn1-c1ccc2c(c1)OCCO2)N1CCC(n2c(=O)[nH]c3ccccc32)CC1 (stereo not given)
inactive: outcome [1] | outcome [2] | outcome [3] | outcome [4]

C[C@@H]1O[C@@H](O[C@H]2C[C@@H](O)[C@]3(CO)[C@H]4[C@H](O)C[C@]5(C)[C@@H](C6COC(=O)C6)CC[C@]5(O)[C@@H]4CC[C@]3(O)C2)[C@H](O)[C@H](O)[C@H]1O (stereo not given in full)
inactive: outcome [1] | outcome [2] | outcome [4]

COc1ccc(C(c2nnnn2Cc2ccccc2)N2CCC(n3c(=O)[nH]c4ccccc43)CC2)cc1 (stereo not given)
inactive: outcome [1] | outcome [3] | outcome [4]

COC1C(O)C(C)OC(OC2CCC3(C)C(CCC4C3C(O)CC3(C)C(C5=CC(=O)OC5)CCC43O)C2)C1O (stereo not given)
inactive: outcome [1] | outcome [2] | outcome [4]

CC1CC(C)CC(C)C(O)C(C#N)=CC=CCC(C2CCCC2C(=O)O)OC(=O)CC(O)C(C)C1 (stereo not given)
inactive: outcome [1] | outcome [3] | outcome [4]

Cc1ccc(OC(=O)N(C)C[C@@H]2OCc3ccccc3-c3c(n(C)c4ccccc34)C(=O)N([C@@H](C)CO)C[C@H]2C)cc1
inactive: outcome [1] | outcome [2] | outcome [4] | outcome [5] | outcome [7] | activity change, negative = cytotoxicity [8] -16.8% [at 8 µM]

COc1cc(C2c3cc4c(c(O)c3CC3COC(=O)C32)OCO4)cc(OC)c1OC (stereo not given)
inactive: outcome [1] | outcome [2] | outcome [4]

CC1CCC/C=C/C2CC(O)CC2C(O)/C=C/C(=O)O1 (stereo not given)
inactive: outcome [1] | outcome [2] | outcome [4]

CC12CCC3C(CCC4(O)CC(O)CCC34C=O)C1(O)CCC2C1=CC(=O)OC1 (stereo not given)
inactive: outcome [1] | outcome [2] | outcome [4]

N#Cc1ccc2nc(-c3ccc(CN4CCC(n5c(=O)[nH]c6ccccc65)CC4)cc3)c(-c3ccccc3)nc2c1
inactive: outcome [1] | outcome [4]

COc1cccc(C(c2nnnn2Cc2ccccc2)N2CCC(n3c(=O)[nH]c4ccccc43)CC2)c1OC (stereo not given)
inactive: outcome [1] | outcome [2] | outcome [4]

CN(C)CC(C(=O)Cc1ccccc1)c1ccccc1 (stereo not given)
inactive: outcome [1] | outcome [3] | outcome [4]

COC1CC2C=C(C)C=CC=CC(=O)NC(c3ccccc3)CC=CCCC(O)CC(=O)C2=C1O (stereo not given)
inactive: outcome [1] | outcome [3]

O=C1NC2C(=CC(O)C(O)C2O)c2cc3c(cc21)OCO3 (stereo not given)
inactive: outcome [1] | outcome [3] | outcome [4]

CC(=O)OC1CC(OC2C(O)CC(OC3C(O)CC(OC4CCC5(C)C(CCC6C5CCC5(C)C(C7=CC(=O)OC7)CCC65O)C4)OC3C)OC2C)OC(C)C1OC1OC(CO)C(O)C(O)C1O (stereo not given)
inactive: outcome [1] | outcome [2] | outcome [4]

CCC1CN2CCc3cc(OC)c(OC)cc3C2CC1CC1NCCc2c1[nH]c1ccc(O)cc21 (stereo not given)
inactive: outcome [1] | outcome [2] | outcome [4]

CSCCC(c1nnnn1Cc1ccccc1)N1CCC(n2c(=O)[nH]c3ccccc32)CC1 (stereo not given)
inactive: outcome [1] | outcome [3] | outcome [4]

CC(=CCOc1ccc2ccc(=O)oc2c1)C1=CC(=O)C(C)(C)O1
inactive: outcome [1] | outcome [2] | outcome [4]

CC(=O)OC(C)(C)/C=C/C(=O)C(C)(O)C1[C@H](O)C[C@@]2(C)C3CC=C4C(CC[C@@H](O)C4(C)C)[C@]3(CO)C(=O)C[C@]12C (stereo not given in full)
inactive: outcome [1] | outcome [3] | outcome [4]

COC1=C(C)C(=O)C2=C(C1=O)C(CO)N1C(C#N)C3CC4C(C1C2N1CCOC41)N3C (stereo not given)
inactive: outcome [1] | outcome [4]

CCC(C)C1NC(=O)C(NC(=O)C(CC(C)C)N(C)C(=O)C2CCCN2C(=O)C(C)O)C(C)OC(=O)C(Cc2ccc(OC)cc2)N(C)C(=O)C2CCCN2C(=O)C(CC(C)C)NC(=O)[C@H](C)C(=O)[C@H](C(C)C)OC(=O)CC1O (stereo not given in full)
inactive: outcome [1] | outcome [3] | outcome [4]

O=C(c1ccccc1)C(CN1CCCC1)c1ccccc1 (stereo not given)
inactive: outcome [1] | outcome [2] | outcome [4]

O=C(C1CC1)N1C[C@@H]2N[C@H](C1)[C@@H]2c1ccc(-c2ccncc2)cc1
inactive: outcome [1] | outcome [2] | outcome [4]

COC(=O)C1=C(c2ccc(F)cc2OCc2ccccc2)C[C@@H]2CC[C@H]1N2C(=O)NCc1ccc(C)cc1
inactive: outcome [1] | outcome [3] | outcome [4]

C[C@]12CC[C@H](O)C[C@H]1CC[C@@H]1[C@@H]2CC[C@]2(C)[C@@H](C3=CC(=O)OC3)CC[C@]12O
inactive: outcome [1] | outcome [3] | outcome [4]

CN1C2CCC1/C(=C/c1ccccn1)C(=O)/C2=C\c1ccccn1
inactive: outcome [1] | outcome [2] | outcome [4]

O=C1NC2C(O)C(O)C(O)C(O)C2c2cc3c(c(O)c21)OCO3 (stereo not given)
inactive: outcome [1] | outcome [2] | outcome [4]

COc1ccc(CC2C(=O)NC(C)C(=O)N(C)C3C(=O)N(C)C(Cc4ccc(O)c(c4)Oc4ccc(cc4)C3O)C(=O)NC(C)C(=O)NC(C)C(=O)N2C)cc1 (stereo not given)
inactive: outcome [1] | outcome [2] | outcome [4]
